TEAD-YAP block – TEAD-YAP interaction inhibition; HEK-TIYL cells, TEAD-Gal4/YAP UAS-luciferase luminescence; actives 1.4% (n = 640,000); inhibition, % at 9.12 µM; in the data active = inhibition above about 32%
MITF primary – human MITF inhibition, primary screen | AID 1259374 | AlphaScreen MITF homodimerization, bead proximity signal | inhibition, % at 2.6 µM | actives 0.91% (n = 650,000); in the data active = inhibition above about 50%
FBW7 act – human FBW7 E3 ligase activation, primary screen; Q969H0; AlphaScreen FBW7–phospho-cyclin E peptide binding, activator screen; normalized activity (activation), % at 26.1 µM; actives 0.13% (n = 650,000); AID 1259310; in the data active = normalized activity above about 1.9%;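 note: purified mutant Fbw7 with reduced substrate affinity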
GPR151 ag – activators of human GPR151. activation, % at 11.2 µM. AID 1508602. Q8TDV0. PathHunter beta-arrestin GPR151 cells, luminescence. actives 1% (n = 650,000); in the data active = activation above about 4.9%
GPR151 confirm – confirmation of human GPR151 activators; shares compounds with GPR151 ag; GPR151 PathHunter beta-arrestin cells, luminescence, 90 min; % of EA-reagent control over plate median; activation, % at 11.2 µM; 6,700 tested, under 10 active; AID 1508609;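 active = mean percent activation across replicates above the confirmation screen cutoff of 4.91%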
GPR119 counter – GPR119 activation, counter-screen for GPR151 activators; shares compounds with GPR151 ag; GPR119 PathHunter beta-arrestin cells, luminescence, 90 min; 0 = compound-well median, 100 = enzyme-acceptor control; activation, % at 11.2 µM; actives 0.3% (n = 6,700); AID 1508611;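 active = mean percent activation in the counterscreen above 29.09%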;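 note: counterscreen on off-target GPR119 to flag nonselective hits from the GPR151 activator screen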
Target sequence (Q8TDV5 whole entry, looked up): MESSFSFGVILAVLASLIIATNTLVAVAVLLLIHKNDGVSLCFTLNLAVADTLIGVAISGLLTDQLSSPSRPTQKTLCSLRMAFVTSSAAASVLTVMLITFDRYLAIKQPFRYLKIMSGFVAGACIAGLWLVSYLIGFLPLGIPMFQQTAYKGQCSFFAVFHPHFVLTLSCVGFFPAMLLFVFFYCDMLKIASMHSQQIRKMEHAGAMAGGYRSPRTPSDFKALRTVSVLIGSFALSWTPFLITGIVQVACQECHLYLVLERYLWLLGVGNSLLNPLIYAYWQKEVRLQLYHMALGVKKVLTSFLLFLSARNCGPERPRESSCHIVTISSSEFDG
Each line names hits and unclear results; the compound was inactive in the other large screens (follow-up assays come after a bar, where shown); ! = a repeat was not active. Most compounds without a hit are left out; they make up all but 3.5% or so of the library.

CCn1c2ccccc2c2cc(NC(=O)Cn3cnc4c3c(=O)n(C)c(=O)n4C)ccc21	GPR151 ag 6.1 | GPR151 confirm inactive | GPR119 counter inactive
O=C(c1ccc(Br)cc1)C1C2C(=O)C3OCC(O3)C12 (stereo not given)	GPR151 ag 8.0 | GPR151 confirm inactive | GPR119 counter inactive
CCCNC(=O)CCCOc1ccc(Cl)cc1Cl	GPR151 ag 13 | GPR151 confirm inactive | GPR119 counter inactive
CS(=O)(=O)N1CCN(C(=O)c2ccncc2)CC1	GPR151 ag 5.6 | GPR151 confirm inactive | GPR119 counter inactive
CCOC(=O)COc1ccc2c(=O)c(Oc3cccc(OC)c3)coc2c1	GPR151 ag 5.3 | GPR151 confirm inactive | GPR119 counter inactive
O=C(c1ccccc1)N1CCN(C(=O)c2cc3c(s2)CCCCC3)CC1	none
O=C(Nc1cccc(C(F)(F)F)c1)c1nn2c(C(F)(F)F)cc(-c3ccc(Br)o3)nc2c1Br	GPR151 ag 16.9 | GPR151 confirm inactive | GPR119 counter inactive
CCOC(=O)CC(=O)NC(C)(C)Cc1ccc(O)c(Br)c1	none
COc1ccc(CNS(=O)(=O)c2ccc3[nH]c(=O)ccc3c2)cc1	GPR151 ag 6.6 | GPR151 confirm inactive | GPR119 counter inactive
COC(=O)c1ccc(SCC(=O)NCc2ccccc2)c([N+](=O)[O-])c1	GPR151 ag 7.4 | GPR151 confirm inactive | GPR119 counter inactive
CCOC(=O)CSc1nnnn1-c1ccccc1OCC	none
O=C(NCc1ccc(N2CCCC2=O)cc1)c1cn(Cc2ccccc2)nn1	GPR151 ag 7.4 | GPR151 confirm inactive | GPR119 counter inactive
CCOc1ccc(Br)cc1/C=N\NC(=O)c1cc(C)[nH]n1	GPR151 ag 7.1 | GPR151 confirm inactive | GPR119 counter inactive
COc1ccc(C)cc1NC(=O)c1cc(S(=O)(=O)N2CCN(C3CCCCC3)CC2)ccc1F	none
COc1ccc(-c2cc(C(F)(F)F)n3nc(C(=O)N4CCN(c5ccccc5Cl)CC4)cc3n2)cc1	GPR151 ag 6.1 | GPR151 confirm inactive | GPR119 counter inactive
CC(=O)Nc1ccc(Nc2cc(C)nc(Nc3cnccn3)n2)cc1	none
N#CC1=C2SCC(O)(c3ccccc3)N2C(=O)CC1c1ccccc1F (stereo not given)	none
Cc1ccc(S(=O)(=O)N2CCC(c3nc(-c4ccccc4C)no3)CC2)cc1	GPR151 ag 6.2 | GPR151 confirm inactive | GPR119 counter inactive
CC(C)(C)c1ccc(-c2n[nH]c(=S)n2-c2ccccc2)cc1	GPR151 ag 5.1! | GPR151 confirm inactive | GPR119 counter inactive
O=C(CCl)Nc1c(C(O)(C(F)(F)F)C(F)(F)F)ccc2ccccc12	none
COc1ccc(OC)c(/C=C/C(=O)OCC(N)=O)c1	none
C/C(CCc1ccc2c(c1)OCO2)=N\N=C(/N)SC1CC(=O)N(c2ccccc2)C1=O (stereo not given)	GPR151 ag 6.1 | GPR151 confirm inactive | GPR119 counter inactive
O=C(CN1CCCC1)Nc1ccccc1N1CCOCC1	none
Cc1ccc(Sc2cc(C(=O)NC3CC3)c3ccccc3n2)cc1	GPR151 ag 5.4 | GPR151 confirm inactive | GPR119 counter inactive
O=C1c2cccnc2C(=O)N1Cc1ccc(S(=O)(=O)N2CCCc3ccccc32)cc1	GPR151 ag 5.9 | GPR151 confirm inactive | GPR119 counter inactive
O=c1cc(CO)oc(C(Nc2ccccn2)c2cccc(Cl)c2)c1O (stereo not given)	GPR151 ag 5.0 | GPR151 confirm inactive | GPR119 counter inactive
OCCC1CN(Cc2ccncc2)CCN1Cc1ccccc1F (stereo not given)	GPR151 ag 6.6 | GPR151 confirm inactive | GPR119 counter inactive
COc1ccc(N2CCN(C3CCCN(C(=O)c4csc(SC)n4)C3)CC2)cc1 (stereo not given)	GPR151 ag 4.9 | GPR151 confirm inactive | GPR119 counter inactive
COc1ccc(NC(=O)Cc2ccccc2[N+](=O)[O-])cc1	none
Cc1ccc(N2C(=O)c3cccc4c(Cl)ccc(c34)C2=O)cc1	none
COc1ccccc1-n1c(SCC(=O)Nc2ccc(F)cc2)nnc1-c1ccncc1	none
Cc1ccc(C(=O)N(C)c2ccccc2)cc1	GPR151 ag 5.0 | GPR151 confirm inactive | GPR119 counter inactive
Cc1csc(NC(=O)CSc2nc(-c3ccco3)nc3c2c(=O)n(C)c(=O)n3C)n1	GPR151 ag 6.6 | GPR151 confirm inactive | GPR119 counter inactive
Nc1ccc(NC2=C(N3CCCCC3)C(=O)c3ccccc3C2=O)cc1	none
CCC(C)CC(=O)N1CCc2nnc(CNC(=O)CCc3cccnc3)n2CC1 (stereo not given)	GPR151 ag 9.0 | GPR151 confirm inactive | GPR119 counter inactive
O=C(CNC(=O)C12CC3CC(CC(C3)C1)C2)N1CCOCC1	none
CN(C)c1ccc(/C=C(\C#N)c2nn(-c3ccccc3)c(N)c2C#N)cc1[N+](=O)[O-]	none
CCOC(=O)C1=C(C)N=c2s/c(=C\c3ccc(C(C)C)cc3)c(=O)n2C1c1ccc(OC)cc1 (stereo not given)	GPR151 ag 7.0 | GPR151 confirm inactive | GPR119 counter inactive
COc1ccc(S(=O)(=O)NCC2CCCN(CCCC3CCCC3)C2)cc1 (stereo not given)	GPR151 ag 5.8 | GPR151 confirm inactive | GPR119 counter inactive
C=C1C(=O)OC2CC3(C)CCCC(C)C3=CC12 (stereo not given)	GPR151 ag 6.2! | GPR151 confirm inactive | GPR119 counter inactive
Cc1cc(C(=O)Nc2cccc(O)c2)ccc1[N+](=O)[O-]	none
CC1=CC(C)(C)N(S(=O)(=O)c2ccc(Cl)cc2)c2c(C)cc(C)cc21	none
O=C(CSc1ccc2nnc(-c3cccnc3)n2n1)N1CCCCC1CCn1ccnc1 (stereo not given)	GPR151 ag 7.7 | GPR151 confirm inactive | GPR119 counter inactive
COC(=O)NCC12CC3CC(CC(C3)C1)C2	GPR151 ag 8.9 | GPR151 confirm inactive | GPR119 counter inactive
O=C(NCc1ccccc1)C(Cc1ccccc1)NS(=O)(=O)c1cccs1 (stereo not given)	none
N#CCC(=O)N/N=C/c1cn(CC(=O)Nc2ccc(F)cc2)c2ccccc12	none
Cc1cccc(NC(=O)NCc2noc3ccccc23)n1	GPR151 ag 5.6 | GPR151 confirm inactive | GPR119 counter inactive
Cc1cc(-n2c(C)nc3ncccc3c2=O)ccc1NC(=O)c1ccc(Br)o1	none
CN(CCO)c1ncnc2sccc12	GPR151 ag 6.6 | GPR151 confirm inactive | GPR119 counter inactive
COc1ccc(-n2nc3ccc(NC(=O)c4ccc(Cl)c([N+](=O)[O-])c4)cc3n2)cc1	none
